Measurements as given in PubChem BioAssay AID2535 (National Center for Advancing Translational Sciences (NCATS), 2010).
Calls of active or inactive are those of the source. The call rests on the fitted dose curve; in most records, active means well fitted curve in the direction sought with a large enough effect; inconclusive means small, poorly fitted or top-dose-only effect, or effect the other way, or another doubt; inactive means no such curve, though single readings can be large or run the other way.

Target: Pyruvate kinase PKLR (Homo sapiens) (UniProt P30613)
Experiment: Secondary Concentration-Response Assay for Activators of Human Liver Pyruvate Kinase: for Probe SAR
Conditions: purified hPK-L, ATP production, Kinase-Glo luminescence; series mostly up to 58.3 µM
Outline: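 Purified human liver pyruvate kinase (0.1 nM) incubated 1 h at room temperature with compound, 0.5 mM PEP and 0.1 mM ADP in imidazole buffer pH 7.2; ATP formed read by Kinase-Glo luminescence, normalized to uninhibited wells.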

Sequence of Pyruvate kinase PKLR (Homo sapiens) (P30613 whole entry, looked up): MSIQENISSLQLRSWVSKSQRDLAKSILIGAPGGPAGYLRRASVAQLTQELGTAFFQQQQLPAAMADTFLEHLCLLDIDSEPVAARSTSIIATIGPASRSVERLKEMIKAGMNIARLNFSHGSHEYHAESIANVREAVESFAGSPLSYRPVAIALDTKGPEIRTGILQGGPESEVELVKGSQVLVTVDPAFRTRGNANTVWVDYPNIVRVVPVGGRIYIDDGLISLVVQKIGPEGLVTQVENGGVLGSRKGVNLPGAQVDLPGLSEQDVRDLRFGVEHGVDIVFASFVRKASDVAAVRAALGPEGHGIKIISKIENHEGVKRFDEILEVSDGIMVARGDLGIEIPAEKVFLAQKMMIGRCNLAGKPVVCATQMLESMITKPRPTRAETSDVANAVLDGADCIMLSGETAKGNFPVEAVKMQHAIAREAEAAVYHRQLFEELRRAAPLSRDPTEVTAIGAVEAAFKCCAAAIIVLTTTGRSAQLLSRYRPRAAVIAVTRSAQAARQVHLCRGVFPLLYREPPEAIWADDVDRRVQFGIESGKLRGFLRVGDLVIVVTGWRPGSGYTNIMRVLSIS

outcome, inactive:
Nc1cccc(S(=O)(=O)N2CCCN(S(=O)(=O)c3ccc4c(c3)OCCO4)CC2)c1
Cc1ccc(NS(=O)(=O)c2cccc(Cl)c2)cc1C
O=C1CCc2cc(S(=O)(=O)Nc3ccc(F)cc3)ccc2N1
O=C1CCc2cc(S(=O)(=O)NCc3ccccc3)ccc2N1
O=C1CCc2cc(S(=O)(=O)Nc3ccc(Cl)cc3)ccc2N1
O=C1CCc2cc(S(=O)(=O)Nc3ccncc3)ccc2N1
COc1cccc(Cn2ncc3c4sc(SC)cc4n(C)c3c2=O)c1
Cc1ccc2nc(-c3ccc(C)o3)c(Nc3ccc4c(c3)OCO4)n2c1
CC(=O)N1CCc2cc(S(=O)(=O)Nc3ccc(C)c(C)c3)ccc21
O=C1c2ccccc2C(=O)N1c1ccc(Cl)cc1
Cc1ccc(NS(=O)(=O)c2ccc3c(ccn3C)c2)cc1C
Cc1ccc(NS(=O)(=O)c2cc3c(cc2-c2ccsc2)NC(=O)CO3)cc1C
Cc1ccc2nc(-c3ccc(C)o3)c(Nc3ccc(Cl)cc3)n2c1
